Values joined by “and” are separate entries in the source; they are usually repeats but may differ in a detail not shown here. Equal values may be shown once. Records with an inconclusive call do not appear. Active and inactive are the calls of the source. Unless noted, calls follow the shape of the dose curve; as a rule, active = well fitted curve in the direction sought with a large enough effect in the repeat runs; inconclusive = weak or mixed curves; inactive = no such curve, though single readings can be large; an effect the other way counts as inactive or inconclusive.
Legend:
[1] = qHTS assay to identify small molecule agonists of the hypoxia (HIF-1) signaling pathway - cell viability counter screen (AID 1224844; calls by dose curve; also: nearly all actives have a fitted effect of over 50% in size)
Procedure, shortened: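 ME-180 HRE-bla cells, 2,000/well, 0.5% dialyzed FBS; 5 hr settle, 17 hr compound at 37C/5% CO2; CCF4-AM reporter read first, then CellTiter-Glo luminescence after 30 min RT.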

[2] = qHTS assay to identify small molecule agonists of H2AX (AID 1224845; active = well fitted activation curve with a large enough effect in the signal ratio in the repeat runs, not every such curve was filed as active; the % refers to the signal ratio)
Procedure, shortened: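 Phospho-H2AX Ser139 measured by HTRF (ex 320 nm; em 665 and 620 nm) after 24 hr antibody incubation. Compounds, 15 concentrations, 0.76% DMSO, were applied to CHO-K1 cells for 3hr at 37C before lysis.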

[3] = qHTS assay to identify small molecule agonists of the hypoxia (HIF-1) signaling pathway (AID 1224846; active = well fitted activation curve with a large enough effect in the signal ratio in the repeat runs, not every such curve was filed as active; the % refers to the signal ratio)
Procedure, shortened: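 Cell line: CellSensor HRE-bla ME-180; 2,000 cells/well; 0.5% dialyzed FBS; 5 h preincubation; DMSO compound pin transfer; 17 h, 37C, 5% CO2; CCF4-AM added; bla FRET signal scored for activation.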

[4] = qHTS assay to identify small molecule agonists of H2AX - cell viability counter screen (AID 1224847; calls by dose curve; also: top concentration of the series differs between compounds; nearly all actives have a fitted effect of over 30% in size)
Procedure, shortened: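 Compounds tested at 15 concentrations were incubated 3 hr at 37C with wild-type CHO-K1 cells; cellular ATP-based luminescence (CellTiter-Glo) indicated viability.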

[5] = qHTS assay to identify small molecule antagonists of the estrogen related receptor (ERR) signaling pathway from Tox21 library (AID 1224848); also: nearly all actives have a fitted effect of over 50% in size
Procedure, shortened: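 Reading was by luminescence 30 min after ONE-Glo addition. Before that, ERR cells at 2,000 per well had rested 6 h at 37 C/5% CO2 and then received pin-tooled compounds in DMSO for 18 h at 37 C.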

[6] = qHTS assay to identify small molecule agonists of the estrogen related receptor (ERR) signaling pathway from Tox21 library (AID 1224849; calls by dose curve; also: nearly all actives have a fitted effect of over 15% in size); conditions: ERR reporter cell line, ONE-Glo luciferase, 18 h
Procedure, shortened: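 ERR cells, 6 h pre-incubation 37 C/5% CO2; cpd in DMSO pinned; 18 h 37 C; ONE-Glo added, 30 min RT; luminescence read. Agonist mode, qHTS.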

[7] = qHTS RealTime-Glo MT Cell Viability Assay in HepG2 cells - 24 hour (AID 1224867); also: nearly all actives have a fitted effect of over 50% in size
Procedure, shortened: (§1)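 Compound treatment began 5 h after plating HepG2 cells (600/well) with NanoLuc luciferase and prosubstrate. Plates stayed at 37 C for 40 h; luminescence was captured at six time points, 0 h through 40 h.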

[8] = qHTS RealTime-Glo MT Cell Viability Assay in HEK293 cells - 32 hour (AID 1224868); also: top concentration of the series differs between compounds; nearly all actives have a fitted effect of over 50% in size
Procedure, shortened: (§2)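 Quantitative high-throughput screen of the Tox21 10K library in HEK293: cells and RealTime-Glo reagents plated together, compound added at 5 h, luminescence monitored through 40 h at 37 C.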

[9] = A CellTox Green Cytotoxicity Assay to monitor cytotoxicity in HEK293 cells - 0 hour (AID 1224869); also: nearly all actives have a fitted effect of over 50% in size
Procedure, shortened: (§3)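 Nonlytic real-time cytotoxicity: HEK293 + CellTox Green reagent plated, 5 h preincubation, pintool compound addition (23 nL in DMSO), 37 C for 40 h, fluorescence measured at successive time points.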

[10] = qHTS RealTime-Glo MT Cell Viability Assay in HepG2 cells - 40 hour (AID 1224870); also: nearly all actives have a fitted effect of over 50% in size
Procedure, shortened: (§4)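 Real-time viability: cells seeded at 600 per well together with NanoLuc and cell-permeant prosubstrate, compounds added after 5 h incubation. Luminescence tracked at 0, 8, 16, 24, 32 and 40 h of exposure.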

[11] = A CellTox Green Cytotoxicity Assay to monitor cytotoxicity in HEK293 cells - 40 hour (AID 1224871); also: nearly all actives have a fitted effect of over 45% in size
Procedure, shortened: as §3

[12] = qHTS RealTime-Glo MT Cell Viability Assay in HEK293 cells - 16 hour (AID 1224872)
Procedure, shortened: as §2

[13] = qHTS RealTime-Glo MT Cell Viability Assay in HEK293 cells - 40 hour (AID 1224874); conditions: RealTime-Glo luminescence; max response: active compounds read low; also: nearly all actives have a fitted effect of over 50% in size
Procedure, shortened: (§5)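 Cells were seeded together with NanoLuc luciferase and a prosubstrate that viable cells reduce to a luciferase substrate. After a 5 h incubation at 37 C/5% CO2, compounds were added and luminescence was measured repeatedly during 40 h of treatment.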

[14] = A CellTox Green Cytotoxicity Assay to monitor cytotoxicity in HEK293 cells - 24 hour (AID 1224875); also: nearly all actives have a fitted effect of over 45% in size
Procedure, shortened: as §3

[15] = A CellTox Green Cytotoxicity Assay to monitor cytotoxicity in HepG2 cells - 16 hour (AID 1224876); also: nearly all actives have a fitted effect of over 45% in size
Procedure, shortened: (§6)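 Read-out is fluorescence of a cyanine dye excluded from live cells that stains DNA of dead HepG2 cells, with signal proportional to cytotoxicity. Plates were read at 0, 8, 16, 24, 32 and 40 h after compound addition.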

[16] = qHTS RealTime-Glo MT Cell Viability Assay in HepG2 cells - 32 hour (AID 1224877); also: nearly all actives have a fitted effect of over 55% in size
Procedure, shortened: as §1

[17] = A CellTox Green Cytotoxicity Assay to monitor cytotoxicity in HepG2 cells - 24 hour (AID 1224878); also: nearly all actives have a fitted effect of over 45% in size
Procedure, shortened: as §6

[18] = A CellTox Green Cytotoxicity Assay to monitor cytotoxicity in HepG2 cells - 40 hour (AID 1224879); also: nearly all actives have a fitted effect of over 40% in size
Procedure, shortened: as §6

[19] = qHTS RealTime-Glo MT Cell Viability Assay in HEK293 cells - 0 hour (AID 1224880)
Procedure, shortened: as §5

[20] = qHTS RealTime-Glo MT Cell Viability Assay in HepG2 cells - 8 hour (AID 1224873); also: nearly all actives have a fitted effect of over 55% in size
Procedure, shortened: as §4
% is scaled to controls: 0 for no effect and ±100 for the full control effect.

CCCC(C)(COC(N)=O)COC(=O)NC(C)C (stereo not drawn)
inactive: Potency [1] | Potency [2] | outcome [3] | Potency [4] | Potency [5] | activity change, positive = activation ([6]; at 42.5 µM (top of the series)) 0.487% | activity change, positive = activation ([6]; at 92.4 µM (top of the series)) -2.02% | Potency [7] | Potency [8] | Potency [9] | Potency [10] | Potency [11] | Potency [12] | max response [13] -11.3% and 0.58% | Potency [14] | Potency [15] | Potency [16] | Potency [17] | Potency [18] | outcome [19]

O=C(O)c1cc(Cl)ccc1Cl
inactive: Potency [1] | Potency [2] | outcome [3] | Potency [4] | Potency [7] | Potency [8] | Potency [9] | Potency [10] | Potency [11] | Potency [12] | Potency [20] | max response [13] 8.52% | Potency [14] | Potency [15] | Potency [16] | Potency [17] | Potency [18] | outcome [19]

Clc1ccc(Cl)c(Cl)c1
inactive: Potency [1] | Potency [2] | outcome [3] | Potency [4] | Potency [5] | activity change, positive = activation ([6]; at 92.4 µM (top of the series)) -0.809% and 5.15% | Potency [7] | Potency [8] | Potency [9] | Potency [10] | Potency [11] | Potency [12] | Potency [20] | max response [13] -1.09% and 2.8% | Potency [14] | Potency [15] | Potency [16] | Potency [17] | Potency [18] | outcome [19]

O=C([O-])c1ccccn1.O=C([O-])c1ccccn1.O=C([O-])c1ccccn1.[Cr+3]
inactive: Potency [1] | Potency [2] | outcome [3] | Potency [4] | Potency [7] | Potency [8] | Potency [9] | Potency [10] | Potency [11] | Potency [12] | Potency [20] | max response [13] 2.2% | Potency [14] | Potency [15] | Potency [16] | Potency [17] | Potency [18] | outcome [19]

Nc1ccccc1C(=O)OCC(O)CO (stereo not drawn)
inactive: Potency [1] | Potency [2] | outcome [3] | Potency [4] | Potency [7] | Potency [8] | Potency [9] | Potency [10] | Potency [11] | Potency [12] | Potency [20] | max response [13] 9.15% | Potency [14] | Potency [15] | Potency [16] | Potency [17] | Potency [18] | outcome [19]

N#CC1(N=NC2(C#N)CCCCC2)CCCCC1
inactive: Potency [1] | Potency [2] | outcome [3] | Potency [4] | Potency [5] | activity change, positive = activation ([6]; at 92.4 µM (top of the series)) -5.87% | Potency [7] | Potency [8] | Potency [9] | Potency [10] | Potency [11] | Potency [12] | Potency [20] | max response [13] -7.83% | Potency [14] | Potency [15] | Potency [17] | Potency [18] | outcome [19]
